These results are taken from PubChem BioAssay (NCI).

This is part of a sample that, as a whole, favours compounds with a hit. Of some 83,000 tested, about 20% had one in any assay.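 In brief: 96-well plates, 48 h treatment, single concentration, percent growth endpoint.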 A number with no mark means an inactive call. The source made the active and inactive calls. Rule for the calls: active = growth percent below 10; inactive = the rest.

Experiment in all cases: NCI-60 one-dose screen, 48 h (100 = growth as untreated, 0 = no growth, -100 = all killed)
The subject of one experiment is SK-MEL-2 melanoma. To be noted: 10 µM unless noted.
The next experiment relates to EKVX NSCLC. To be noted: 10 µM unless noted.
In the next experiment the test system is SN12C renal. To be noted: 10 µM unless noted.
The subject of another experiment is UO-31 renal. The settings on record: 10 µM unless noted.
The test system of a further experiment is TK-10 renal. To be noted: 10 µM unless noted.
Another experiment has as its system CAKI-1 renal. To be noted: 10 µM.
The test system of the next experiment is A498 renal. The settings on record: 10 µM unless noted.
A further experiment has as its system CCRF-CEM leukemia. The settings on record: 10 µM unless noted.
In a further experiment the test system is MOLT-4 leukemia. The settings on record: 10 µM unless noted.
Another experiment has as its system SR leukemia. To be noted: 10 µM unless noted.
The next experiment has as its system RPMI-8226 leukemia. To be noted: 10 µM unless noted.
The subject of the next experiment is OVCAR-8 ovarian. To be noted: 10 µM unless noted.
The test system of another experiment is OVCAR-4 ovarian. The settings on record: 10 µM unless noted.
Another experiment concerns SK-OV-3 ovarian. To be noted: 10 µM unless noted.
The test system of another experiment is IGROV1 ovarian. The settings on record: 10 µM unless noted.
The test system of the next experiment is OVCAR-3 ovarian. To be noted: 10 µM unless noted.
For a further experiment, the system named is HS 578T breast. To be noted: 10 µM unless noted.
In the next experiment the test system is NCI/ADR-RES ovarian. To be noted: 10 µM unless noted.
The subject of the next experiment is OVCAR-5 ovarian. The settings on record: 10 µM unless noted.

Regarding `CC(CN(C)C)CN1c2ccccc2CCc2ccccc21` (stereo not drawn), the growth is 88.8% in the experiment with SK-MEL-2 melanoma; 80.6% in the experiment on EKVX NSCLC; 73.7% with SN12C renal; 38.9% in the experiment on UO-31 renal; 87.2% in the experiment with TK-10 renal; 70.6% with CAKI-1 renal. Moreover, the growth is 104% in the experiment on A498 renal; 87.1% in the experiment on CCRF-CEM leukemia; 81.2% in the experiment on MOLT-4 leukemia; 91.4% in the experiment with SR leukemia; 90.4% in the experiment with RPMI-8226 leukemia; 106% in the experiment on OVCAR-8 ovarian. Further, the growth was 78.7% in the experiment with OVCAR-4 ovarian; 95% with SK-OV-3 ovarian; 62% with IGROV1 ovarian; 111% with OVCAR-3 ovarian; 86.4% with HS 578T breast; 76.4% in the experiment with NCI/ADR-RES ovarian.

On to `N#Cc1c(N)nc(Cl)c(C#N)c1C(=O)c1ccccc1`, for which the growth in the experiment with SK-MEL-2 melanoma was 19.4%; in the experiment on EKVX NSCLC, 87.8%; with SN12C renal it was 35.7%; in the experiment with UO-31 renal, 32.4%; with TK-10 renal, 48.6%; in the experiment on A498 renal it was 108%. The growth with CCRF-CEM leukemia is 10.2%; in the experiment with MOLT-4 leukemia, 19.7%; with SR leukemia it was -17.6% (active); in the experiment on RPMI-8226 leukemia it was -17.6% (active); with OVCAR-8 ovarian, 36.8%; with OVCAR-5 ovarian, 91.2%. Moreover, the growth in the experiment on OVCAR-4 ovarian is 96.7%; with SK-OV-3 ovarian, 74.5%; in the experiment on IGROV1 ovarian it was 32.1%; in the experiment on OVCAR-3 ovarian, 50.4%; in the experiment with HS 578T breast, 71%; in the experiment with NCI/ADR-RES ovarian it was 81.4%.

As for `COc1ccc(Cl)cc1NC(=O)c1cc2c([nH]1)-c1nc(NC(=O)C(C)C)sc1CC2`, the growth in the experiment on SK-MEL-2 melanoma was 84.6%; with EKVX NSCLC, 82.1%; with SN12C renal, 99.2%; in the experiment on UO-31 renal, 51.9%; with TK-10 renal, 85.8%; in the experiment with A498 renal, 112%. Moreover, the growth with CCRF-CEM leukemia is 93.4%; with MOLT-4 leukemia, 86%; with SR leukemia it was 77.9%; with RPMI-8226 leukemia, 93.7%; in the experiment on OVCAR-8 ovarian, 107%; in the experiment on OVCAR-5 ovarian, 128%. Also, the growth with OVCAR-4 ovarian is 109%; in the experiment on SK-OV-3 ovarian it was 78.1%; in the experiment on IGROV1 ovarian it was 77.1%; with OVCAR-3 ovarian, 103%; in the experiment on HS 578T breast, 93.4%.

In the case of `Cc1cc(SCc2ccc(Cl)cc2Cl)nc(SCc2ccc(Cl)cc2Cl)n1`, the growth in the experiment on SK-MEL-2 melanoma is 103%; in the experiment with EKVX NSCLC it was 88.5%; in the experiment with SN12C renal, 112%; in the experiment on UO-31 renal it was 97.5%; in the experiment on TK-10 renal, 94.9%; in the experiment on A498 renal it was 98.7%. The growth in the experiment on CCRF-CEM leukemia was 108%; with MOLT-4 leukemia, 104%; with SR leukemia, 105%; with RPMI-8226 leukemia, 103%; in the experiment on OVCAR-8 ovarian, 104%; in the experiment with OVCAR-5 ovarian, 97.8%. In addition, the growth was 88.2% with OVCAR-4 ovarian; 116% with SK-OV-3 ovarian; 99.5% in the experiment with IGROV1 ovarian; 102% with OVCAR-3 ovarian; 102% in the experiment with HS 578T breast; 99.4% in the experiment with NCI/ADR-RES ovarian.

For the compound `C=C1C(=O)O[C@H]2[C@H]1CC/C(C(=O)NCCOCCOCC(=O)Nc1ccc(OC)c(C(N)=O)c1O)=C\CC[C@@]1(C)O[C@@H]21`, the growth in the experiment on SK-MEL-2 melanoma was 82.1%; with EKVX NSCLC, 95.7%; with SN12C renal, 94.3%; in the experiment with UO-31 renal, 87.3%; with TK-10 renal, 76.1%; in the experiment with A498 renal it was 105%. The growth with CCRF-CEM leukemia is 64.6%; in the experiment with MOLT-4 leukemia, 66.2%; in the experiment on SR leukemia, 75.3%; in the experiment with RPMI-8226 leukemia it was 97.2%; in the experiment with OVCAR-8 ovarian it was 89.8%; in the experiment with OVCAR-5 ovarian it was 96.4%. Besides, the growth in the experiment with OVCAR-4 ovarian was 101%; in the experiment with SK-OV-3 ovarian it was 91.6%; in the experiment on IGROV1 ovarian, 98.8%; in the experiment with OVCAR-3 ovarian, 84.3%; in the experiment with HS 578T breast, 93%; in the experiment on NCI/ADR-RES ovarian, 104%.

With `C=C1C(=O)O[C@H]2[C@H]1CC/C(COC(=O)n1ccnc1C)=C\CC[C@@]1(C)O[C@@H]21`, the growth in the experiment on SK-MEL-2 melanoma was 86.8%; in the experiment on EKVX NSCLC, 98.4%; in the experiment on SN12C renal, 103%; with UO-31 renal, 83.1%; in the experiment on TK-10 renal, 94.3%; in the experiment with A498 renal, 105%. The growth in the experiment on CCRF-CEM leukemia was 70.4%; in the experiment on MOLT-4 leukemia, 79.8%; in the experiment on SR leukemia it was 86.6%; in the experiment on RPMI-8226 leukemia, 100%; with OVCAR-8 ovarian it was 91.4%; in the experiment with OVCAR-5 ovarian, 101%. In addition, the growth was 99.3% with OVCAR-4 ovarian; 85.4% in the experiment on SK-OV-3 ovarian; 97.7% in the experiment with IGROV1 ovarian; 73.7% in the experiment with OVCAR-3 ovarian; 98% in the experiment on HS 578T breast; 96.3% with NCI/ADR-RES ovarian.

Consider `CC(C)NCC(O)COc1ccc(CC(N)=O)cc1` (stereo not drawn), for which the growth in the experiment on SK-MEL-2 melanoma was 105%; in the experiment with EKVX NSCLC, 101%; with SN12C renal, 104%; in the experiment with UO-31 renal, 83.5%; in the experiment with TK-10 renal it was 105%; with CAKI-1 renal, 94.1%. Also, the growth in the experiment with A498 renal is 92.9%; in the experiment with CCRF-CEM leukemia it was 100%; in the experiment on MOLT-4 leukemia, 107%; in the experiment on SR leukemia, 102%; in the experiment with RPMI-8226 leukemia, 99.1%; with OVCAR-8 ovarian it was 96.8%. Further, the growth in the experiment with OVCAR-4 ovarian was 105%; in the experiment with SK-OV-3 ovarian, 103%; in the experiment with IGROV1 ovarian it was 97.4%; with OVCAR-3 ovarian it was 114%; in the experiment with HS 578T breast, 104%; with NCI/ADR-RES ovarian, 104%.

For `CC(Cl)(CCl)CS(=O)(=O)c1ccc(Cl)cc1` (stereo not drawn), the growth is 99.1% in the experiment with SK-MEL-2 melanoma; 103% in the experiment on EKVX NSCLC; 105% in the experiment on SN12C renal; 92.8% with UO-31 renal; 93.2% in the experiment with TK-10 renal; 77.2% with A498 renal. Also, the growth with CCRF-CEM leukemia is 109%; in the experiment on MOLT-4 leukemia, 101%; with SR leukemia it was 96.2%; with RPMI-8226 leukemia, 99.8%; in the experiment on OVCAR-8 ovarian, 97.4%; in the experiment with OVCAR-5 ovarian it was 113%. Further, the growth with OVCAR-4 ovarian was 111%; in the experiment with SK-OV-3 ovarian, 102%; in the experiment on IGROV1 ovarian, 115%; with OVCAR-3 ovarian it was 110%; in the experiment on HS 578T breast it was 97.3%.

For the compound `CC(NCCC(c1ccccc1)c1ccccc1)c1ccccc1` (stereo not drawn), the growth with SK-MEL-2 melanoma was 79%; in the experiment on EKVX NSCLC, 44.1%; in the experiment on SN12C renal, 86.4%; in the experiment with UO-31 renal it was 32.6%; in the experiment with TK-10 renal, 57.5%; in the experiment on CAKI-1 renal, 42.3%. Moreover, the growth in the experiment on A498 renal is 63.8%; in the experiment on CCRF-CEM leukemia, 48%; in the experiment with MOLT-4 leukemia, 17.8%; in the experiment with SR leukemia, -35.6% (active); in the experiment with RPMI-8226 leukemia it was 26.3%; in the experiment with OVCAR-8 ovarian, 84.3%. The growth in the experiment with OVCAR-4 ovarian is 64.9%; with SK-OV-3 ovarian it was 99.1%; in the experiment with HS 578T breast, 82.8%; in the experiment on NCI/ADR-RES ovarian, 79.1%.
